Screening results from PubChem.
In the library only some 1.5% were active in any assay of this set; here they are far more common.
BLM inh – blocks DNA unwinding by human BLM helicase. P54132. recombinant BLM DNA unwinding, fluorescence dequenching. Potency, µM (top dose mostly 56.1 µM), without a hit: at the top dose activity change, negative = inhibition, most hits filed as inhibitors. actives 0.2% (n = 350,000). AID 2528;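 note: potency is the fitted concentration of half-maximal effect; plate controls were vehicle for no effect and no enzyme for full effect; nearly all actives have a fitted effect of over 35% in size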
RECQ1 inh – inhibitors of human RECQ1 DNA helicase; RECQ1 DNA unwinding, red fluorescence kinetic read; Potency, µM (titrated, usually from 57.3 µM), for the others: top-dose activity, negative = inhibition, most hits filed as inhibitors; actives 0.54% (n = 240,000); P46063; AID 2549;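 note: potency is the fitted concentration of half-maximal effect; plate controls were vehicle for no effect and no enzyme for full effect; nearly all actives have a fitted effect of over 30% in size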
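RECQ1T1 50 nM; forked duplex (20 bp + 30-nt ss tails) 200 nM, ATP 2 mM final; pH 8.0, 2 mM MgCl2, 2.5 ug/ml poly(dI-dC); 15 min compound preincubation; discontinuous kinetic read over 2 h at RT.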
FEN1 inh – blocks human flap endonuclease 1; P39748; Recombinant FEN1 flap cleavage, fluorescence, 15 min; Potency, µM (series often up to 114 µM), for inactives: at the highest dose activity change, negative = inhibition, hits mostly inhibitors; actives 0.35% (n = 390,000); AID 588795; note: potency is the fitted concentration of half-maximal effect; nearly all actives have a fitted effect of over 65% in size
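Recombinant FEN1 (10 nM) was preincubated with pin-transferred compounds for 15 min at room temperature, then flap DNA substrate (50 nM final) was added. Plates were read at 0 and 15 min, and normalized concentration–response data were fitted to a four-parameter Hill equation.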
APE1 inh-1 – APE1 (human) endonuclease inhibition; P27695; recombinant APE1, TAMRA/BHQ-2 abasic DNA cleavage fluorescence; Potency, µM (series often up to 65.8 µM), for inactives: at the highest dose activity change, negative = inhibition, hits mostly inhibitors; actives 0.35% (n = 350,000); AID 2517;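 note: potency is the fitted concentration of half-maximal effect; plate controls were vehicle for no effect and reference inhibitor for full effect; nearly all actives have a fitted effect of over 55% in size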
Target sequence (P27695 whole entry, looked up): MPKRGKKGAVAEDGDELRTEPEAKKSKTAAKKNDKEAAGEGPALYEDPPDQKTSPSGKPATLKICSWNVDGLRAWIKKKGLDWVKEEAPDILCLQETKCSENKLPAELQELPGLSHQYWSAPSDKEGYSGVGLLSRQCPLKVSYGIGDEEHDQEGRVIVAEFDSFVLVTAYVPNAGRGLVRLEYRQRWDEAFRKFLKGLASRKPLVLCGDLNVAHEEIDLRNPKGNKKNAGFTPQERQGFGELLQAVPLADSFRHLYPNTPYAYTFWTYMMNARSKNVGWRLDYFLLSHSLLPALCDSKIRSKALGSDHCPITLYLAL
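Incision of a quenched TAMRA/BHQ-2 THF abasic-site duplex (50 nM) by 0.75 nM APE1, after 15 min compound preincubation, measured as fluorescence increase over three 60 s reads. Values normalized to buffer, DMSO and NSC13755 control wells.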
PI5P4Ka inh – inhibitors of human PI5P4K alpha; P48426; PI5P4Kalpha enzyme, ADP-Glo luminescence, 60 min; stronger effect = lower value; max response, %; actives 1.2% (n = 330,000); active = max response of -50% or lower; inconclusive = between -30% and -50%; inactive = -30% or higher; note: value at the top dose of about 77 µM
Target sequence (P48426 whole entry, looked up): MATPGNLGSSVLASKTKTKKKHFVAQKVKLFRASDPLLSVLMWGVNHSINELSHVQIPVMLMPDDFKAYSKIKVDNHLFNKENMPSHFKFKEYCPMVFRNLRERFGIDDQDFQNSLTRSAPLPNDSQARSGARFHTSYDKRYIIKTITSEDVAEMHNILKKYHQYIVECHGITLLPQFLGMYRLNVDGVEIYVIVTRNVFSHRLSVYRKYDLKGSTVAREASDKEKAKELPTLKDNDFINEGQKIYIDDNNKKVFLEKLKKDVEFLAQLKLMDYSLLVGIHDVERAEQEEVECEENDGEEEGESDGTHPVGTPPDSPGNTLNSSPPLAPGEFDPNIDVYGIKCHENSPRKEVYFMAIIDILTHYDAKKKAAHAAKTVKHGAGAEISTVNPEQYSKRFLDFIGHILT
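PI5P4Kalpha ADP-Glo assay; 5 microM ATP final; 60 min RT reaction; HEPES pH 7.4/EGTA/CHAPS, 5% DMSO; controls lacking substrate or enzyme; luminescent end-point.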
WRN helicase inh – WRN helicase (human) inhibition | Q14191 | WRN helicase unwinding, fluorescent forked duplex, kinetic | Potency, µM (series often up to 114 µM), without a hit: at the top dose activity change, negative = inhibition, most hits filed as inhibitors | actives 0.46% (n = 360,000); note: potency is the fitted concentration of half-maximal effect; nearly all actives have a fitted effect of over 55% in size
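Fluorescence dequenching readout, ex 525 nm/em 598 nm, kinetic mode: forked duplex DNA (100 nM final) with adjacent fluorophore and quencher unwound by WRN (20 nM final) with 2 mM ATP. Compound preincubation 15 min, room temperature.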
APE1 dye cs – displaces fluorescent dye from DNA, flagging APE1 artifacts; AID 2564; shares compounds with APE1 inh-1; Potency, µM (titrated, usually from 28.5 µM), for inactives: top-dose activity change, negative = inhibition, most hits filed as inhibitors; DNA fluorescent dye displacement counterscreen, fluorescence; actives 7% (n = 480);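 note: loss of thiazole orange fluorescence as the dye is displaced from duplex DNA; potency is the fitted concentration of half-maximal effect; 0% = ThO with dsDNA and no compound and -100% = ThO without dsDNA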
EndoIV counter – counter-screen for APE1 inhibitors: inhibitors of E. coli endonuclease IV | shares compounds with APE1 inh-1 | actives 4% (n = 560) | E. coli Endo IV, fluorogenic AP-site DNA cleavage | Potency, µM (top dose mostly 27.1 µM), without a hit: at the top dose activity change, negative = inhibition, actives largely listed as inhibitors;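 note: potency is the fitted concentration of half-maximal effect; plate controls were uninhibited enzyme wells for no effect and no enzyme buffer wells for full effect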
APE1 inh-2 – confirmation of inhibitors of human APE1 endonuclease. shares compounds with APE1 inh-1. purified APE1, fluorogenic abasic-site DNA cleavage. Potency, µM (titrated, usually from 57.1 µM), for inactives: at the highest dose activity change, negative = inhibition, hits mostly inhibitors. actives 44% (n = 750). AID 2572; note: potency is the fitted concentration of half-maximal effect; nearly all actives have a fitted effect of over 30% in size
APE1 FP – displaces DNA from human APE1 in FP assay; AID 2573; Potency, µM (titrated, usually from 28.5 µM), for the others: at the highest dose activity, negative = inhibition, most hits filed as inhibitors; shares compounds with APE1 inh-1; APE1 binding to TAMRA-labelled double-stranded DNA, fluorescence polarization displacement; actives 7% (n = 480); note: potency is the fitted concentration of half-maximal effect
The depositor's hits bear a star; i = inactive; ? = inconclusive; . = no result shown; [ ] = dose if it differs, or a comment. Unless noted, calls come from the whole dose curve; as a rule, active = well fitted curve in the direction sought with a large enough effect; inconclusive = small, poorly fitted or top-dose-only effect, or another doubt; inactive = no such curve, though single readings can be large; an effect the other way counts as inactive or inconclusive. Unless noted, % is set by controls: 0 for no effect and ±100 for the full control effect.

SMILES	BLM inh	RECQ1 inh	FEN1 inh	APE1 inh-1	PI5P4Ka inh	WRN helicase inh	APE1 dye cs	EndoIV counter	APE1 inh-2	APE1 FP
CCc1ccc(OCC(=O)N(Cc2ccco2)Cc2ccccc2Cl)cc1	-3.4%	.	-1.7%	.	.	.	.	.	.	.
Cc1c(C(=O)NCC(c2ccc(Cl)cc2)N2CCOCC2)oc2ccccc12 (configuration not stated)	-6.8%	.	-16.4%	.	.	.	.	.	.	.
Nc1nc(SCC(=O)N2N=C3/C(=C\c4ccco4)CCCC3C2c2ccco2)n[nH]1 (configuration not stated)	.	.	4.1%	.	?	-2.3%[11.6 µM]	.	.	.	.
CCCCNC(=O)[C@@H]1CC=C[C@@H]2CCN(Cc3ccc(OC)c(OC)c3)C(=O)[C@@H]21	.	.	8.4%	.	.	.	.	.	.	.
CCN(CC)c1ccc(-c2nnc(SCC(=O)Nc3ccccc3C#N)n2-c2ccccc2)cc1	-12.3%	-19.6%	12.0%	?	-8.3	-9.2%	4.1%	?	?	9.1%
C(=C\c1ccnc2ccccc12)/c1ccc(N2CCNCC2)cc1	.	.	-12.1%	.	.	.	.	.	.	.
Cc1ccccc1OCc1ccc(-c2nc(C#N)c(N3CCC(C(N)=O)CC3)o2)o1	-8.2%	.	-19.6%	.	.	.	.	.	.	.
Oc1c(Cl)cc(CN2CCOCC2)c2cccnc12	.	.	?	23.8%	-6.0	-1.4%	.	.	.	.
Nc1cc([N+](=O)[O-])ccc1N1C(=O)CCCC1=O	-15.8%	i	-0.2%	?	-9.3	-12.1%	.	.	?	.
CCOC(=O)c1ccccc1NC(=O)N(C)CCc1c(C)nn(CC)c1C	0.4%	.	1.4%	.	.	.	.	.	.	.
C#CCN(Cc1ccc(OC)cc1)S(=O)(=O)C=C	.	.	-20.4%	.	.	.	.	.	.	.
CCn1cc(C(=O)NCc2ccco2)c(=O)c2cc(F)c(N3CCN(C(=O)c4ccco4)CC3)cc21	-21.5%	-26.0%	-10.5%	?	?	?	.	.	?	.
CC(C)n1c(S(=O)(=O)O)nc2ccccc21	1.4%	i	0.7%	-1.7%	2.4	-10.2%	.	.	.	.
O=C(Nc1ccc2nc(-c3ccco3)c(-c3ccco3)nc2c1)NC1CC1	6.31µM*	10µM*	50.1µM*	7.08µM*	-74.6*	10µM*	?	0.4%	7.94µM*	?
COC(=O)/C=C/c1cc(O)ccc1O	.	i	.	-5.5%	.	.	.	.	.	.
CC(C)C[C@@H](CNCC(=O)[C@H](Cc1c[nH]c2ccccc12)NC(=O)c1[nH]cnc1C(=O)N[C@H](CN)CC(C)C)NC(=O)c1nc[nH]c1C(=O)N[C@@H](CC(=O)O)C(=O)O	.	.	1.1%	.	?	-10.8%	.	.	.	.
COCCn1c(C)cc(C(=O)CSc2n[nH]c(N)n2)c1C	-14.2%	-23.0%	-1.5%	31.6µM*	-10.0	7.5%	-1.0%	8.1%	-6.7%[24.4 µM]	-1.4%
COc1ccc(-c2coc3cc(O)ccc3c2=O)c(O)c1O	-23.3%	3.98µM*	.	3.16µM*	.	.	.	36.8%[57.1 µM]	-86.6%	.
Cc1ccc(NC(=O)c2cc(NC(=O)c3ccco3)ccc2N2CCOCC2)cc1	-2.4%	i	-12.5%	10.5%	-4.8	1.6%	.	.	.	.
CCOC(=O)C1CCC(CN(Cc2c(Cl)cccc2Cl)S(=O)(=O)c2ccc(F)cc2)CC1 (configuration not stated)	-4.5%	.	-11.6%	.	.	.	.	.	.	.
O=C(c1ccc2c(c1)N(Cc1ccccc1F)C(=O)c1ccccc1S2(=O)=O)N1CCC(Cc2ccccc2)CC1	0.5%	.	-8.1%	.	.	.	.	.	.	.
Cn1c(=O)c2c(ncn2CC(=O)N/N=C/c2c[nH]c3ccccc23)n(C)c1=O	-3.9%	-5.9%	.	8.1%	.	.	.	.	?	.
CCn1c(SCC(=O)NCc2ccco2)nnc1-c1cccs1	-20.5%	-4.8%	0.4%	35.5µM*	.	-19.2%	?	-1.7%	?	-14.2%
S=C(S)OC1CC2CC1C1CCCC21 (configuration not stated)	.	-1.6%	1.6%	2.4%	-20.6	-14.4%	.	-11.9%[57.1 µM]	-4.5%	.
O=C(/C=C/c1ccccc1)c1cc(Br)ccc(=O)c1O	-18.8%	31.6µM*	?	?	-25.1	?	?	-1.0%	?	?
O=c1oc2c3c4c(cc2s1)CCCN4CCC3	?	28.2µM*	?	28.2µM*	.	?	0.5%	46.2%	15.8µM*	-0.8%
Cc1ccc(C)n1-c1ccc(C(=O)O)cc1	49.4%	-6.5%	.	14.1µM*	.	.	.	.	12.6µM*	.
CN(C)C(=O)c1ccc(-c2ccc3ncnc(NCc4cccs4)c3c2)cc1	-5.2%	-6.6%	.	10µM*	.	.	?	-76.5%[57.1 µM]	7.94µM*	22.0%[57.1 µM]
NC(=O)Cn1c(=O)n(Cc2ccco2)c(=O)c2c3c(sc21)CCCCC3	?	?	-12.3%	?	.	?	?	3.5%	10µM*	?
